# CDK5 p35 inh = inhibitors of human CDK5/p35 kinase. Recombinant CDK5/p35, ADP-Glo luminescence, 60 min. AID 488839. 0.01% of 330,000 active. inhibition, % at 10 µM. Q00535+Q15078;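 active = highest replicate inhibition of at least 50% and at least 75% of replicates reaching 50%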;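 also: plate controls were DMSO neutral control for no effect and GW8510 at 10 µM for full effect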
# PglD DTNB = blocks C. jejuni PglD acetyltransferase activity. AID 602405. inhibition, % at 12.5 µM. 0.098% of 360,000 active. purified PglD enzyme, DTNB colorimetric CoA detection; in the data active = inhibition above about 16%, passing the limit was not always enough
# dFosB act = enhances mouse delta FosB homodimer DNA binding | activation, % at 25 µM | AID 493131 | 0.99% of 340,000 active | purified delta FosB, TAMRA-CDK5 oligo fluorescence polarization; percent of positive-control signal above neutral wells | P13346;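 active = mean activation above about 17%, with every replicate also reaching it, limit read from the data, passing the limit was not always enough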
# Target sequence (P13346 whole entry, looked up): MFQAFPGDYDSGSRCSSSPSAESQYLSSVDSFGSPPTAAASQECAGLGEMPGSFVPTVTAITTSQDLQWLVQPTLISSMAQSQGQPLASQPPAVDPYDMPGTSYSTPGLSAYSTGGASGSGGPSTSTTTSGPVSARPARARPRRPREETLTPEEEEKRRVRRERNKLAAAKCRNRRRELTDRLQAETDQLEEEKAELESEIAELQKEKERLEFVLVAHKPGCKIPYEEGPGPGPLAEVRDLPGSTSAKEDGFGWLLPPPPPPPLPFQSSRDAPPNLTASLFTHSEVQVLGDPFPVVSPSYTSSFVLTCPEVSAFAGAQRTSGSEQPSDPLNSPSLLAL
# SIRT5 inh = blocks human SIRT5 desuccinylation of peptide; 1.1% of 330,000 active; inhibition, % at 15 µM; Q9NXA8; Purified SirT5, succinyl-peptide AMC, trypsin-coupled fluorescence; in the data active = inhibition above about 15%
# FGF22 binding = binders of recombinant human FGF22 by thermal shift | SYPRO orange fluorescence; percent of sucrose octasulfate shift, DMSO zero | Q9HCT0 | 1.5% of 340,000 active | AID 651658 | activity (Tm shift, normalised), % at 9.99 µM;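 active = mean Tm shift, scaled 0 neutral to 100 positive control, at about 1.3% or above, every replicate too, limit read from the data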
# Target sequence (Q9HCT0 whole entry, looked up): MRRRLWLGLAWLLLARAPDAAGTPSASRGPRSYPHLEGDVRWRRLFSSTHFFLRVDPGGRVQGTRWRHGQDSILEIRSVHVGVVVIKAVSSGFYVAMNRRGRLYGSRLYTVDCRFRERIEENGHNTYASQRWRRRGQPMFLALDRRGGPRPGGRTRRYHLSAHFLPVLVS
# PvdQ acylase = P. aeruginosa PvdQ acylase inhibition; 0.063% of 340,000 active; purified PvdQ acylase, fluorescence plate reader; inhibition, % at 10 µM; in the data active = inhibition above about 30%, passing the limit was not always enough;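 also: 0% = vehicle neutral wells and 100% = reference inhibitor wells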
# * marks the source's active call; other numbers are inactive results; · = no result shown; ! = not active in a repeat. An excerpt weighted towards active compounds, which were near 2.8% of everything screened.
SMILES,CDK5 p35 inh,PglD DTNB,dFosB act,SIRT5 inh,FGF22 binding,PvdQ acylase
Cc1ccc(S(=O)(=O)N(C)C[C@H]2Oc3c(cccc3N(C)C)C(=O)N([C@@H](C)CO)C[C@@H]2C)cc1,·,2.0,·,13.1,0.3,·
Cc1ccc(S(=O)(=O)N(C)C[C@@H]2Oc3cc(C#Cc4ccncc4)ccc3S(=O)(=O)N([C@@H](C)CO)C[C@@H]2C)cc1,·,12.2,·,16.1*,0.0,·
CC(C)CN1CCN(Cc2cccn2-c2cccnc2)CC1CCO (stereo not drawn),0.5,·,0.0,1.0,43.0*,-14.5
COc1ccc([C@H]2CC(=O)C=C(c3ccc4ccccc4c3)C2)cc1OC,-0.6,-3.1,-0.9,15.1*,0.3,-3.6
COc1ccc(NC(=O)COc2ccc(/C=N/NC(=O)c3cccnc3)cc2OC)cc1,-0.9,·,-10.7,-2.6,-0.1,-1.7
O=C(Nc1ccc(F)cc1)C1CC(=O)n2ncnc2N1 (stereo not drawn),1.5,·,1.2,0.1,43.5*,-6.7
CC(C)(C)N(Cc1ccccc1)C(=O)COC(=O)c1ccc(Br)o1,-5.1,4.5,-3.8,0.5,-0.1,-9.9
CCCNC(=O)N1CC2(CN(C(=O)COC)C2)c2c(n(C)c3cc(OC)ccc23)[C@@H]1CO,·,·,·,-5.0,-0.2,·
CCCCN1C(=O)c2ccc(C(=O)Nc3cccc(C)c3C)cc2C1=O,-0.4,-5.8,-0.6,·,·,-0.4
Nc1c(/C=C2/C=CC(=O)C(O)=C2)c(=O)nc2sc(CC(=O)N3CCCC3)nn12,-2.1,-0.6,-5.6,28.8*,-0.1,-6.8
C[C@@H]1CN([C@H](C)CO)C(=O)c2cccc(N(C)C)c2O[C@@H]1CN(C)S(=O)(=O)c1cn(C)cn1,·,1.5,·,·,0.0,·
CCOC(=O)N1CCN(C(=O)C(=O)NNC(=O)COc2ccc(Cl)cc2)CC1,0.1,·,0.6,-2.5,43.5*,-11.9
CNC(=O)C[C@@H]1CC[C@H]2[C@@H](COC[C@@H](O)CN2Cc2ccc(C(F)(F)F)cc2)O1,·,1.2,·,-3.7,0.0,·
Cc1noc(C)c1S(=O)(=O)Nc1ccc2c(c1)C(=O)N([C@H](C)CO)C[C@H](C)[C@H](CN(C)Cc1ccc(Cl)c(Cl)c1)OCCCC[C@@H](C)O2,·,-3.8,·,9.2,-1.0,·
CC(C)NC(=O)c1cccc(Br)c1,0.8,-1.7,1.8,27.8*,0.6,13.0
O=C(NCc1ccccn1)c1ccc(N2CCCC2)c([N+](=O)[O-])c1,-0.6,-0.8,-3.0,-0.1,43.2*,2.0
CC(C)C#Cc1ccc([C@@H]2[C@@H](CO)N3C(=O)CN(C(=O)NC4CCCC4)C[C@@H]23)cc1,·,·,·,3.1,-0.1,·
CCCOc1ccc(CNC(=S)Nc2ccccc2)cc1Cl,-2.3,1.9,-5.7,-0.2,39.6*,-3.9
Cc1cc(C)nc(NC(=O)c2ccc(Cl)cc2Cl)n1,0.1,1.4,-6.7,-3.9,0.0,-2.9
CCC(=O)N1C[C@H](C)[C@H](OC)CN(C)C(=O)c2cc(NC(=O)NC(C)C)ccc2OC[C@@H]1C,·,3.1,·,-1.2,-0.1,·
CC1=Nc2ccc(C)cc2/C1=C/c1c(N)n2c(S(=O)(=O)C(C)C)nsc2nc1=O,-8.8,·,-2.7,19.3*,·,-5.1
O=C(NC1CCCC1)[C@H]1[C@H](CO)[C@H]2Cn3c(ccc(-c4ccncc4)c3=O)[C@H]2N1CCc1ccccc1,·,-0.7,·,19.1*,0.1,·
Nc1nc(N)c(C=Nc2ccc(Br)cc2)c(Nc2ccc(Br)cc2)n1,1.3,-2.3,107.7*,-4.9,-0.3,-4.6
COCC(=O)Nc1ccc2c(c1)[C@@H]1C[C@@H](CC(=O)NCc3ccc(-c4ccccc4)cc3)O[C@@H](CO)[C@@H]1O2,·,-1.6,·,1.4,-0.5,·
COc1ccc(Cc2c(C(C)(C)C)nc3cc(C)c(Br)c(C)n23)c(C)c1,·,·,·,1.3,-0.1,·
SMILES,CDK5 p35 inh,PglD DTNB,dFosB act,SIRT5 inh,FGF22 binding,PvdQ acylase
Cc1ccccc1NC(=O)c1ccc(OCC(=O)Nc2ccccc2F)cc1,0.9,·,1.4,-0.8,42.9*,-2.9
Cc1nn(Cc2ccccc2)c(C)c1NC(=O)CSc1nc(C2CC2)nc2c1cnn2-c1ccccc1,0.5,4.7,1.5,·,·,-13.3
CCCNC(=O)N1C[C@H]2[C@@H](c3ccccc31)[C@@H](CO)N2Cc1ccc2c(c1)OCO2,·,0.6,·,4.5,0.1,·
Cc1ccc(NC(=O)Cn2c(O)c(N=NC(=O)c3cc4ccccc4cc3O)c3ccccc32)cc1,1.2,6.3,-10.9,·,·,14.9
O=C(NCCCN1CCOCC1)[C@@H]1[C@@H](CO)[C@@H]2Cn3c(cccc3=O)[C@H]1N2C(=O)C1CCCC1,·,·,·,1.4,0.3,·
C[C@@H]1CN([C@@H](C)CO)C(=O)c2cc(C#CC3CCCC3)cnc2O[C@@H]1CN(C)Cc1ccncc1,·,-1.9,·,3.4,-0.2,·
C[C@@H]1CN([C@@H](C)CO)C(=O)c2cc(-c3cccc(F)c3)cnc2O[C@H]1CN(C)C,·,1.3,·,20.2*,-0.1,·
N#Cc1ccc(-c2ccc3c(c2)[C@H]2[C@H](CCN2S(=O)(=O)c2ccccc2F)[C@@H](CO)N3)cc1,·,0.1,·,·,0.4,·
COc1ccc(C(=O)C[n+]2cc(-c3ccc(OC)cc3)n3c2CCCC3)cc1,-3.0,·,-6.5,-1.8,43.2*!,-17.5
COc1ccc(OC)c(C(=O)COC(=O)CNC(=O)c2ccccc2)c1,2.0,·,-3.3,15.1*,0.1,9.0
COCC(=O)N1[C@H](CO)[C@H](c2ccccc2)[C@H]1CNC(=O)c1ccccn1,·,4.3,·,0.2,-0.1,·
CCOC(=O)CC1(CCc2ccccc2)Oc2ccccc2N1S(=O)(=O)c1ccc(C)cc1 (stereo not drawn),·,·,·,2.0,-0.3,·
O=C(CCN1CCCCC1)N[C@H]1CC[C@@H](CCn2cc(-c3ccc(F)cc3)nn2)O[C@H]1CO,·,-0.9,·,22.6*,-0.1,·
COc1cc(C2Nc3cccc4cccc(c34)N2)ccc1O,-0.1,-6.5,51.9*,·,-0.2,-4.7
CCCNC(=O)N1CC2(C1)CN(Cc1ccccn1)[C@H](CO)c1c2c2ccc(OC)cc2n1C,·,·,·,-7.7,0.0,·
O=C(COC(=O)c1ccccc1C(=O)c1ccc(Cl)cc1)NCCc1ccccc1,0.6,-3.4,-14.9,-7.3,0.2,5.0
Oc1ccc(C[C@H]2CNC(=S)N2CC2CCCN2C[C@H](Cc2ccc(O)cc2)N2C[C@H](Cc3ccc(O)cc3)N(CC3CCCCCC3)C2=S)cc1 (stereo partly drawn),-0.1,-2.3,14.2,17.1*,0.3,-13.3
Oc1cccc(Nc2c3ccccc3nc3ccccc23)c1,0.7,0.6,64.9*,-9.1,-0.5,-7.1
C[C@@H]1CN([C@H](C)CO)C(=O)c2cccc(NC(=O)NC3CCCCC3)c2O[C@H]1CN(C)Cc1ccc(Oc2ccccc2)cc1,·,-2.7,·,-5.0,-0.3,·

# Screens as filed in PubChem BioAssay.
